# From PubChem BioAssay
# Calls of active or inactive are those of the source. Unless noted, no rule for the calls is given here.
# Legend:
# [1] = tested on: XIP peptide (Xip251-270) binding; assay: small-molecule binders of XIP peptide, primary screen, biochemical, small-molecule microarray, fluorescence 635/667 nm, 0.1 µg/mL protein (AID 1182); conditions: fluorescent protein binding, 635 nm, higher = more signal, called active from +8 up or from −8 down
# XIP peptide (Xip251-270) = assay: small-molecule binders of XIP peptide, primary screen, biochemical, small-molecule microarray, fluorescence 635/667 nm, 0.5 µg/mL protein (AID 1183); conditions: small-molecule microarray binding, fluorescence 635 nm; higher = more signal
# [2] = Plasmodium falciparum growth inhibition, primary screen, strain 3D7, DAPI fluorescence, 100 nL (AID 1184);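 also: parasites grown inside human red blood cells in medium with human serum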; conditions: P. falciparum 3D7 growth, 3 d, higher = more signal
# [3] = target: Homeobox protein Hox-A13 (Mus musculus) (UniProt Q62424); assay: inhibitors of HoxA13-DNA binding, primary screen, biochemical, fluorescence polarization, labeled oligonucleotide (AID 1185); conditions: 15 min, higher = more signal, called active from +8 up or from −8 down
# Chain of Homeobox protein Hox-A13 (Mus musculus) (Q62424 whole entry, looked up): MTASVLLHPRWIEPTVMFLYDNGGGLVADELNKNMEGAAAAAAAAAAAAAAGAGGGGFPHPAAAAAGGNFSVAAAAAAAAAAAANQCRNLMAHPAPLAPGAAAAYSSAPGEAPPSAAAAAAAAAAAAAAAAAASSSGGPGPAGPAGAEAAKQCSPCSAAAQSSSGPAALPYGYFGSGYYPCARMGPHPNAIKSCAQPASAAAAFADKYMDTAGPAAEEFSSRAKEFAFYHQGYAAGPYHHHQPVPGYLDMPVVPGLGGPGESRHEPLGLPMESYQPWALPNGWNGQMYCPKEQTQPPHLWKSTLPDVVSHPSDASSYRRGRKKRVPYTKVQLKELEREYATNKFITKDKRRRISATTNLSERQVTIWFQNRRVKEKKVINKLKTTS
# [4] = inhibitors of hydroxyurea-induced Chk1 phosphorylation, primary screen, imaging, HeLa, phospho-Chk1 antibody, percent positive cells (AID 1186); conditions: hydroxyurea-induced phospho-Chk1 immunofluorescence imaging, higher = more signal
# [5] = inhibitors of hydroxyurea-induced Chk1 phosphorylation, primary screen, imaging, HeLa, phospho-Chk1 nuclear intensity (AID 1187); conditions: hydroxyurea-induced phospho-Chk1 immunofluorescence imaging, higher = more signal
SMILES,composite z-score [1],composite z-score (XIP peptide (Xip251-270)),z-score [2],z-score [3],z-score [4],z-score [5]
Cc1ccc(C(C)CC(O)C2C=CC3C(=O)N(C)C(=O)C3N2NC(=O)OC(C)(C)C)o1 (centres undefined),3.24 (inactive),0.709,0.556,-3.33 (inactive),-0.158 (inactive),-0.168 (inactive)
O=C(NCC(F)(F)F)[C@@H]1c2ccccc2C(=O)N(C2CCCCC2)[C@H]1c1ccc(CO)cc1,0.0572 (inactive),0.434,-0.676,-3.32 (inactive),0.142 (inactive),-0.156 (inactive)
C=CCOC(=O)[C@@H]1[C@H]2C(=O)O[C@H](c3ccccc3)[C@H](c3ccccc3)N2[C@H](c2ccc(OCCOC(=O)[C@@H]3C[C@@H]4C(=O)N[C@@H](Cc5ccccc5)C(=O)N4[C@@H]3c3ccc(O)cc3)cc2)[C@@]12C(=O)Nc1ccc(I)cc12,0.895 (inactive),0.736,-1.95,-0.584 (inactive),0.193 (inactive),0.453 (inactive)
CC1CC/C=C\[C@H]2OC34C=CCN(c5ccc(Cl)cc5)C(=O)[C@H]3N(CCO)C(=O)[C@]4(C)C2C(=O)O1 (some centres undefined),1.21 (inactive),0.18,-0.515,-4.66 (inactive),-0.0711 (inactive),-0.271 (inactive)
C=C[C@H](COC(C)=O)N(C(=O)OC(C)(C)C)S(=O)(=O)c1ccc(Br)cc1,0.252 (inactive),-0.263,1.18,-2.87 (inactive),-0.255 (inactive),0.0038 (inactive)
C[C@@H]1ON(c2cccc(C(=O)OC(C)(C)C)c2)[C@H](c2ccc(Br)cc2)[C@H]1C(=O)N1C(=O)OC[C@H]1Cc1ccccc1,0.543 (inactive),0.615,-0.829,-0.923 (inactive),0.0511 (inactive),0.176 (inactive)
O=C1O[C@H](c2ccccc2)[C@H](c2ccccc2)N2[C@H]1[C@@H](C(=O)Nc1nc3ccccc3s1)[C@]1(C(=O)Nc3ccc(C#CCCO)cc31)[C@H]2c1ccc(OCCO)cc1,0.497 (inactive),0.769,-1.19,1.37 (inactive),-0.239 (inactive),-0.262 (inactive)
COCCCNC(=O)[C@@]1(Cc2ccccc2)N=C(c2ccc(OCCCO)cc2)O[C@H]1c1ccccc1,0.111 (inactive),0.752,-2,-5.35 (inactive),0.129 (inactive),0.221 (inactive)
C=CCC(OC(C)=O)[C@@H]1[C@@H](N(Cc2cccc3ccccc23)C(=O)c2ccc(-c3ccccc3)cc2)c2cc(OCCCO)ccc2N1C(=O)Cc1ccc(OC)cc1 (some centres undefined),-0.162 (inactive),0.637,-1.17,-1.15 (inactive),-0.302 (inactive),-0.0837 (inactive)
CC1CC/C=C\[C@H]2OC34C=CCN(C(C)(C)C)C(=O)[C@H]3N(CCCCCCO)C(=O)[C@@H]4C2C(=O)O1 (some centres undefined),1.87 (inactive),-0.512,0.621,-4.21 (inactive),-0.82 (inactive),0.193 (inactive)
COC(=O)[C@@]1(Cc2ccc(OC)cc2)[C@H]2c3cc(C(=O)N4CCCC4)n(Cc4ccsc4Br)c3C[C@H]2CN1C(=O)c1ccccc1,-0.0625 (inactive),0.75,-1.59,-5.51 (inactive),-0.592 (inactive),-1.13 (inactive)
CN(C)CCCNC(=O)[C@@]1(C)c2ccccc2C(=O)N(Cc2cc(F)cc(C(F)(F)F)c2)[C@H]1c1ccc(CO)cc1,-0.55 (inactive),-0.114,-0.809,-2.15 (inactive),0.0595 (inactive),0.121 (inactive)
O=C1C2C=CC(C(O)c3ccc(F)cc3)N(Nc3ccccc3F)C2C(=O)N1c1ccccc1 (centres undefined),1.27 (inactive),0.252,0.712,-3.25 (inactive),0.186 (inactive),0.154 (inactive)
Cc1ccc(S[C@]2(C(=O)NCCN3CCOCC3)CC(=O)N(Cc3ccccc3Cl)[C@@H]2c2ccc(CO)cc2)cc1,-0.255 (inactive),0.686,-1.47,-4.04 (inactive),-0.114 (inactive),-0.121 (inactive)
NCCCCCNC(=O)[C@@H]1C[C@@H]2C(=O)NCC(=O)N2[C@@H]1c1ccc(O)cc1,0.715 (inactive),0.416,0.112,-1.06 (inactive),-0.44 (inactive),-0.316 (inactive)
CN(C)C(=O)[C@]1(Cc2ccccc2N=[N+]=[N-])N=C(c2ccc(OCCCO)cc2)O[C@@H]1c1ccccc1,1.03 (inactive),0.383,-2.02,-6.21 (inactive),-0.879 (inactive),-1.26 (inactive)
C=CCNC(=O)[C@@H]1[C@H]2C(=O)O[C@H](c3ccccc3)[C@H](c3ccccc3)N2[C@H](c2ccc(OCCO)cc2)[C@@]12C(=O)Nc1ccc(C#CCCO)cc12,0.95 (inactive),0.77,-1.02,-3.63 (inactive),0.0523 (inactive),0.205 (inactive)

SMILES,composite z-score [1],composite z-score (XIP peptide (Xip251-270)),z-score [2],z-score [3],z-score [4],z-score [5]
CCOC(=O)C1=CCC(c2ccc(C)cc2)N(S(=O)(=O)c2ccc(C)cc2)C1 (centres undefined),0.34 (inactive),0.46,-1.65,-2.32 (inactive),0.283 (inactive),0.449 (inactive)
COCCOC(=O)N1C(=O)[C@@]2(c3ccccc31)[C@H](c1ccc(O)cc1)N1[C@H](c3ccccc3)[C@H](c3ccccc3)OC(=O)[C@H]1[C@@H]2C(=O)NC[C@H](O)c1ccccc1,2.15 (inactive),0.837,-0.682,-5.58 (inactive),-0.229 (inactive),-0.211 (inactive)
[N-]=[N+]=NCc1ccccc1[C@H]1OC(c2ccc(OCCCO)cc2)=N[C@@]1(Cc1ccccc1)C(=O)NCc1ccccc1,0.212 (inactive),0.471,-2.49,2.55 (inactive),-0.287 (inactive),-0.083 (inactive)
C[N+](C)(C)CCCCNC(=O)[C@H]1C[C@H]2C(=O)N[C@@H](Cc3ccccc3)C(=O)N2[C@H]1c1ccc(O)cc1,1.17 (inactive),-0.229,0.498,-1.49 (inactive),0.671 (inactive),0.345 (inactive)
C#CCN(CC=C(C)C)[C@H](CO)c1ccccc1,0.102 (inactive),-0.564,-1.34,-0.2 (inactive),0.557 (inactive),0.457 (inactive)
C[N+](C)(C)CCCC[C@@H]1NC(=O)[C@@H]2C[C@H](C(=O)NCCCCCN)[C@H](c3cccc(OCCO)c3)N2C1=O,-0.442 (inactive),0.572,0.137,-3.6 (inactive),-0.86 (inactive),-0.231 (inactive)
CC(C)[C@@H](CO)NC(=O)[C@H]1[C@@H](c2ccccc2)N(c2ccccc2)O[C@@H]1C,-0.795 (inactive),-0.248,0.484,-1.23 (inactive),-0.0482 (inactive),0.564 (inactive)
[N-]=[N+]=Nc1ccccc1C[C@]1(C(=O)NCC(O)CO)N=C(c2ccc(OCCCO)cc2)O[C@H]1c1ccccc1N=[N+]=[N-] (some centres undefined),0.0936 (inactive),-0.316,-2.44,-5.33 (inactive),-0.467 (inactive),-0.312 (inactive)
O=C1OCCC/C=C\[C@H]2OC34C=CCN(Cn5nnc6ccccc65)C(=O)[C@H]3N(CCCCCCO)C(=O)[C@@H]4C12 (some centres undefined),-0.0221 (inactive),-0.0976,-0.395,-4.38 (inactive),-0.471 (inactive),0.832 (inactive)
COc1ccc(CCNC(=O)[C@@]2(Sc3ccc(C)cc3)CC(=O)N(C3CCCCC3)[C@@H]2c2ccc(CO)cc2I)cc1,0.0537 (inactive),0.753,-2.12,-1.88 (inactive),0.431 (inactive),1.23 (inactive)
CCOC(=O)C[C@H]1[C@H](OC(=O)c2cc3ccccc3oc2=O)[C@@H](NC(=O)C2CCCCC2)c2cc(OCCCO)ccc2N1C(=O)c1ccccc1,-0.194 (inactive),0.327,-1.73,-3.06 (inactive),0.895 (inactive),1.11 (inactive)
COC(=O)C(CC#Cc1ccc2c(c1)[C@]1(C(=O)N2)[C@H](C(=O)O)[C@H]2C(=O)O[C@H](c3ccccc3)[C@H](c3ccccc3)N2[C@@H]1c1ccc(O)cc1)C(=O)OC,0.12 (inactive),0.713,0.49,-6.07 (inactive),-0.287 (inactive),-0.507 (inactive)
O=C1NC(=O)C2C1C=CC(C(O)c1ccccc1)N2Nc1ccc(Cl)cc1Cl (centres undefined),-0.0839 (inactive),0.812,0.416,-5.54 (inactive),-0.346 (inactive),-0.621 (inactive)
COCCOC(=O)N1C(=O)[C@@]2(c3cc(C#CCCO)ccc31)[C@H](C(=O)N1CCN(c3ncccn3)CC1)[C@H]1C(=O)O[C@H](c3ccccc3)[C@H](c3ccccc3)N1[C@@H]2c1ccccc1OCCO,0.954 (inactive),0.655,-2.28,-1.58 (inactive),-0.0632 (inactive),0.111 (inactive)
COc1ccc([Si](C)(C)[C@H]2[C@H](CC(=O)N3CCC[C@H]3CO)O[C@@]3(C(=O)N(Cc4cccc(N5C(=O)c6cccc7cccc5c67)c4)c4ccccc43)[C@@H]2C)cc1,0.397 (inactive),0.674,-1.72,-3.25 (inactive),-0.0887 (inactive),-0.429 (inactive)
O=C1C2C=CC(C(O)c3c(F)cccc3Cl)N(Nc3ccccc3)C2C(=O)N1c1ccccc1 (centres undefined),0.469 (inactive),0.702,-0.342,-3.25 (inactive),0.653 (inactive),0.683 (inactive)
COc1ccc(C(O)C2C=CC3C(=O)N(c4ccccc4)C(=O)C3N2Nc2ccc(C(C)C)cc2)cc1OCc1ccccc1 (centres undefined),0.658 (inactive),0.8,0.1,-0.47 (inactive),-0.309 (inactive),-0.472 (inactive)
